# Unmarked numbers belong to inactive results.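 The calls were made as follows: active = log2 fold change beyond 2 SD from the library mean after excluding viability outliers; inactive = within 2 SD.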
# Target: PARP1 L713F-nLuc biosensor (HCT116) (UniProt P09874)
# Assay: PARP1 L713F-nLuc/akaLuc ratio relative to DMSO control (biosensor stabilization) (fold change); higher = more PARP1 biosensor stabilization (target engagement / stabilizer), active = hit call of the paper
# Conditions: stock concentration (mM; final µM = stock mM x 1): 10; 24 h
# Chain of PARP1 L713F-nLuc biosensor (HCT116) (P09874 whole entry L713F, looked up): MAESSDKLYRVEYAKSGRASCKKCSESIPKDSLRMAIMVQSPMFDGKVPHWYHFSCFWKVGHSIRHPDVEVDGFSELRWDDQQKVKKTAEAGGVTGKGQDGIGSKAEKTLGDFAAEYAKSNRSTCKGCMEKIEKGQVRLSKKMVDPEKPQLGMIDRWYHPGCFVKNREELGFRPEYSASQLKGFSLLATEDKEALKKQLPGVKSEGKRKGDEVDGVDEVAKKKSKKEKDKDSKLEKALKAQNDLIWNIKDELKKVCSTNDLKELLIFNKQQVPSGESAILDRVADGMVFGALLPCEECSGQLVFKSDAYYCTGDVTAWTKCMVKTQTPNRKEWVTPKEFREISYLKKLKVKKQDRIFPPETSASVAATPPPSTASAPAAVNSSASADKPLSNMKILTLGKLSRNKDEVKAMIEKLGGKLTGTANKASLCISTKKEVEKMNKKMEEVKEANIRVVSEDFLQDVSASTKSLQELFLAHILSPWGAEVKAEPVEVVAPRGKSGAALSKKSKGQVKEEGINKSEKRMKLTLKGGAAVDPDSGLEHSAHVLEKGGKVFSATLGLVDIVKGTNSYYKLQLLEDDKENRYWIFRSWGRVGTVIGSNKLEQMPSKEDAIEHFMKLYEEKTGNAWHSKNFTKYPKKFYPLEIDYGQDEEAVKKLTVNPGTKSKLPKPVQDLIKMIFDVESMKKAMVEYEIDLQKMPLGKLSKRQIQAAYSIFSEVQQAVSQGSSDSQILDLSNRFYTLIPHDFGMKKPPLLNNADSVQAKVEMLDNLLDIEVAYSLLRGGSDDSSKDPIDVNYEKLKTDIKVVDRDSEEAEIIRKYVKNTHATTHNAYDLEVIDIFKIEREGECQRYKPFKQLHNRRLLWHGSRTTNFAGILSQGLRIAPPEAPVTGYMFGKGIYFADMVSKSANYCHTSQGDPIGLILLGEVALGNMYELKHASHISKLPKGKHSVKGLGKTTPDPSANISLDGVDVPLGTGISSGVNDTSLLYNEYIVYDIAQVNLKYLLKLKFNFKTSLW
row,Structure (SMILES),PARP1 L713F-nLuc/akaLuc ratio
1,CC(NC(=O)c1ccccc1/N=C/c1c(O)ccc2ccccc12)c1ccccc1 (stereo not given) [Sirtinol],0.699
2,O=C(/C=C\n1cnc(-c2cc(C(F)(F)F)cc(C(F)(F)F)c2)n1)NNc1cnccn1 [Selinexor (KPT-330)],0.434
3,Cc1cc(C)nc(SCC(=O)Nc2ncc(Cc3cccc4ccccc34)s2)n1,0.926
4,COc1cc2ncnc(Nc3ccc(F)c(Cl)c3)c2cc1OCCCN1CCOCC1 [Gefitinib (ZD1839)],1.04
5,O=c1oc2cc(O)ccc2c2ccccc12 [Urolithin B],0.914
6,NC(=O)c1cccc(-c2cccc(OC(=O)NC3CCCCC3)c2)c1,1.05
7,C/C(=N\NC(=O)c1cccc(S(=O)(=O)N2CCOCC2)c1)c1cc(Cl)ccc1O,0.495
8,CC[C@H](C)[C@H](NC(=O)[C@H](CCCCN)NC(=O)[C@H](CC(C)C)NC(=O)[C@@H]1CCCN1C(=O)[C@H](CCC(=O)O)NC(=O)[C@H](Cc1ccc(O)cc1)NC(=O)[C@@H](NC(=O)[C@H](CO)NC(=O)CNC(=O)[C@H](CO)NC(=O)[C@H](CCCN=C(N)N)NC(=O)[C@H](CCCCN)NC(=O)[C@@H](NC(=O)[C@@H](N)CCCN=C(N)N)[C@@H](C)O)C(C)C)C(=O)O [Malantide],1.76
9,O=C(NCc1ccncc1)C12CC3CC(C1)CC(c1ccc(Cl)cc1)(C3)C2,0.757
10,O=C(NCC1(c2nc(-c3ccccc3)cs2)CCOCC1)c1cccc(-c2noc(C(F)(F)F)n2)c1,0.465

# — the supplement of paper PMC11624193, “Coupling cellular drug-target engagement to downstream pharmacology with CeTEAM” (Nature Communications, 2024)
